Data from the supplement of paper PMC8975748.
Where a name gives a salt, the structure may show the parent alone.

System: Saccharomyces cerevisiae BY4741 SeMeCo community
Test: z-score of subpopulation abundance vs DMSO median, subpopulation auxotrophic for L; higher = larger share of this subpopulation than in DMSO controls
Settings: 10 µM; 24 h; SM minimal medium; subpopulation (auxotrophy): L
Summary of the method: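 Cells of a Saccharomyces cerevisiae BY4741 community, carrying four plasmids that each restored one auxotrophy and encoded a distinct fluorescent protein, were pre-grown overnight to OD600 1.0 and diluted to 0.3. A 70 µl volume was added to 384-well plates acoustically predosed with library drugs (10 µM final) and grown 24 h in minimal SM medium. After paraformaldehyde fixation, automated confocal microscopy was used, with single-auxotroph fluorescent strains for thresholds and autofluorescence correction. The abundance of each subpopulation was scored as a z-score against the vehicle-well median.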

Structure (SMILES)	z-score of subpopulation abundance
O=C(Cn1cnnn1)N[C@@H]1C(=O)N2C(C(=O)O)=C(CSc3nncs3)CS[C@H]12 [Ceftezole]	-0.41
O=C(NCCN1CCOCC1)c1ccc(Cl)cc1	1.75
C=C[C@]1(C)C[C@@H](OC(=O)CSC(C)(C)CNC(=O)[C@H](N)C(C)C)[C@]2(C)[C@H](C)CC[C@]3(CCC(=O)[C@H]32)[C@@H](C)[C@@H]1O [Valnemulin HCl]	0.38
CN1CCN(CCCN2c3ccccc3Sc3ccc(C(F)(F)F)cc32)CC1 [Trifluoperazine 2HCl]	-0.42
CCCCCCCCN=c1ccn(CCCCCCCCCCn2ccc(=NCCCCCCCC)cc2)cc1 [Octenidine Dihydrochloride]	3.6
CC1(C)S[C@@H]2[C@H](NC(=O)Cc3ccccc3)C(=O)N2[C@H]1C(=O)O [Penicillin G Sodium]	-0.1
CC(C)[C@H]1CC[C@H](C(=O)N[C@H](Cc2ccccc2)C(=O)O)CC1 [Nateglinide]	0.26
Nc1ccc(S(=O)(=O)NC(=O)c2ccccc2)cc1 [Sulfabenzamide]	-0.13
COc1ccc(C(=O)NCc2ccc(OCCN(C)C)cc2)cc1OC [Itopride hydrochloride]	0
COc1ccc(-c2nc3cc(C4=NNC(=O)CC4C)ccc3[nH]2)cc1 (stereo not given) [Pimobendan]	1.93
CC(C)N1CCN(c2ccc(OCC3COC(Cn4cncn4)(c4ccc(Cl)cc4Cl)O3)cc2)CC1 (stereo not given) [Terconazole]	0.04
COc1cc([C@@H]2c3cc4c(cc3[C@@H](O[C@@H]3O[C@@H]5CO[C@@H](c6cccs6)O[C@H]5[C@H](O)[C@H]3O)[C@H]3COC(=O)[C@H]23)OCO4)cc(OC)c1O [Teniposide]	1.6
COc1ccc2c(c1)c(CC(=O)O)c(C)n2C(=O)c1ccc(Cl)cc1 [Indomethacin]	0.48
N[C@@H](CCC(=O)O)C(=O)O [(S)-Glutamic acid]	0.52
CC1(C)S[C@@H]2[C@H](NC(=O)Cc3ccccc3)C(=O)N2[C@H]1C(=O)O [Benzylpenicillin potassium]	0.24
NC(=O)c1cnccn1 [Pyrazinamide]	-1.21
Cc1nnc(NS(=O)(=O)c2ccc(N)cc2)s1 [Sulfamethizole]	0.65
CCC[C@@H]1C[C@@H](C(=O)N[C@@H]([C@H]2O[C@H](SC)[C@H](OP(=O)(O)O)[C@@H](O)[C@H]2O)[C@H](C)Cl)N(C)C1 [Clindamycin Phosphate]	-0.86
CN[C@@H]1[C@H](O[C@H]2[C@H](O[C@H]3[C@H](O)[C@@H](O)[C@H](N=C(N)N)[C@@H](O)[C@@H]3N=C(N)N)O[C@@H](C)[C@]2(O)C=O)O[C@@H](CO)[C@H](O)[C@H]1O [Streptomycin sulfate]	-1.14
O=c1[nH]cnc2c1ncn2[C@@H]1O[C@H](CO)[C@@H](O)[C@H]1O [Isoprinosine]	-0.33
C=C1c2cccc(O)c2C(O)=C2C(=O)[C@]3(O)C(O)=C(C(N)=O)C(=O)[C@@H](N(C)C)[C@@H]3[C@@H](O)[C@H]12 [Methacycline HCl]	1.08
COC(=O)C1=C(C)NC(C)=C(C(=O)OC)C1c1ccccc1[N+](=O)[O-] [Nifedipine]	0.52
Nc1ccc(S(=O)(=O)c2ccc(N)cc2)cc1 [Dapson]	0.59
NC(CO)(CO)CO [Trometamol]	0.58
C[C@]1(COc2ccc(N3CCC(Oc4ccc(OC(F)(F)F)cc4)CC3)cc2)Cn2cc([N+](=O)[O-])nc2O1 [Delamanid]	1.53
Nc1nc(=O)[nH]cc1F [Flucytosine]	-1.32
CO[C@@H]1[C@@H](O[C@@H]2O[C@H](C)[C@@H](O[C@H]3C[C@@](C)(O)[C@@H](O)[C@H](C)O3)[C@H](N(C)C)[C@H]2O)[C@@H](CC=O)C[C@@H](C)[C@@H](O[C@H]2CC[C@H](N(C)C)[C@@H](C)O2)/C=C/C=C/C[C@@H](C)OC(=O)C[C@H]1OC(C)=O [Acetylspiramycin (ASPM)]	1.91
C[C@]12CC[C@@H]3c4ccc(OS(=O)(=O)O)cc4CC[C@H]3[C@@H]1CCC2=O [Estropipate]	-0.9
COc1ccnc(C[S+]([O-])c2nc3cc(-n4cccc4)ccc3[nH]2)c1C (stereo not given) [Ilaprazole sodium]	1.32
CN1C[C@@H]2C[C@H]1CN2c1cc2c(cc1F)c(=O)c(C(=O)O)cn2C1CC1 [Danofloxacin Mesylate]	-0.69
